Assay results published in PubChem BioAssay (Tox21).
Records with an inconclusive call do not appear. Activity calls are given as the source filed them. Calls follow the shape of the dose curve; as a rule, active = well fitted activation curve with a large enough effect in the repeat runs; inconclusive = weak or mixed curves; inactive = flat fitted curve, though single readings scatter.

Test: Caspase-3/7 induction in HepG2 cells by small molecules, qHTS assay (AID 1346978); also: nearly all actives have a fitted effect of over 15% in size
Conditions: HepG2 caspase-3/7 activation, Caspase-Glo luminescence, 17 h; series mostly up to 92.4 µM
Excerpt: National Center for Advancing Translational Sciences [NCATS] NIH Chemical Genomics Center [NCGC] U.S. Environmental Protection Agency [EPA] National Institutes of Environmental Health Sciences [NIEHS] National Toxicology Program [NTP] Assay overview: Apoptosis is a process of programmed cell death and plays a central role in the development of multicellular organisms. It is a highly regulated process and induces cell death by activating caspases, which are the members of cysteine aspartic acid-specific protease (caspase) family. Caspases involved in apoptosis are classified by their mechanism of action as initiator caspases (caspase-2, -8, -9 and -10) and executioner caspases (caspase-3, -6, and -7). Inhibition of apoptosis results in number of cancers, autoimmune diseases, inflammatory diseases and viral infection. To identify small molecule compounds that induce apoptosis, a homogeneous, luminescent Caspase-Glo 3/7 assay was used. Wild type HepG2 cells were used to screen Tox21 libraries for identifying caspase-3/7 activity inducers.
Assay Protocol Summary: HepG2 cells were dispensed at 2,000 per well in 5uL of culture medium into white solid bottom 1536-well plates (Corning Life Sciences, Corning, NY) using a Multidrop Combi (Thermo Scientific, Waltham, MA) dispenser. The assay plates were incubated at 37 C and 5% CO2 for 5hr, and then 23nL of compounds dissolved in DMSO and positive control were transferred using a Pintool station (Wako, San Diego, CA). The assay plates were incubated at 37C and 5% CO2 for 17hr. For caspase-3/7 activity read, 4uL of Caspase-Glo 3/7 reagent (Promega Corporation, Madison, WI) was added to each well of the assay plates using Flying Reagent Dispenser (FRD, Aurora Discovery, San Diego, CA) and incubated the assay plates at room temperature for 30min. The luminescence signal was quantified using a ViewLux plate reader (Perkin Elmer, Shelton, CT).

| Structure (SMILES) | outcome |
| --- | --- |
| CCC(=O)c1cccc(Cl)c1 | inactive |
| CC(C)COC(=O)c1ccccc1O | inactive |
| CCN1CCCC1CNC(=O)c1cc(S(N)(=O)=O)ccc1OC (stereo not given) | inactive |
| CC(C)CCOC(=O)CC(C)C | inactive |
| CC(C=O)Cc1ccc(C(C)C)cc1 (stereo not given) | inactive |
| CC(C)CCCC(C)NCCC(C)C (stereo not given) | inactive |
| C/C=C1\C(=O)C[C@H]2[C@@H]3CCC4=CC(=O)CC[C@]4(C)[C@H]3CC[C@]12C | inactive |
| CC(=O)O[C@H](CC(=O)[O-])C[N+](C)(C)C | inactive |
| O=c1[nH]c2ccccc2c(=O)n1CCCl | inactive |
| COC(=O)CCCCCCCCC(=O)OC | inactive |
| Cc1ccc(N)cc1[N+](=O)[O-] | inactive |
| C#CC(O)C(CC)CCCC (stereo not given) | inactive |
| COCCOC(=O)CC#N | inactive |
| CC(C)CCCC(C)CCCC(C)CCCCC(C)CCCC(C)CCCC(C)C (stereo not given) | inactive |
| C1=C\CC/C=C\CC/C=C\CC/1 | inactive |
| Nc1ncnc2c1ncn2Cc1c(F)cccc1Cl | inactive |
| CC(C)[C@H](N)C(=O)OCCOCn1cnc2c(=O)[nH]c(N)nc21 | inactive |
| CCCCN(CCO)CCO | inactive |
| COc1ccc(COC=O)cc1 | inactive |
| COc1cccc(OC)c1 | inactive |

| Structure (SMILES) | outcome |
| --- | --- |
| [O-][N+](=Nc1ccccc1)c1ccccc1 | inactive |
| COc1nc(C)nc(N)n1 | inactive |
| CCCC(=O)O[C@]1(C(=O)CCl)[C@@H](C)C[C@H]2[C@@H]3CCC4=CC(=O)C=C[C@]4(C)[C@@]3(F)C(=O)C[C@@]21C | inactive |
| CCCCCCCCCCC1CO1 (stereo not given) | inactive |
| O=C(O)/C=C/c1ccc(Cn2ccnc2)cc1 | inactive |
| NC(=O)c1ncn([C@@H]2O[C@H](CO)[C@@H](O)[C@H]2O)c1O | inactive |
| CC(=O)N[C@@H](CCC(N)=O)C(=O)O | inactive |
| O=C(O)C(O)[C@H](O)[C@@H](O)[C@H](O)[C@H](O)CO (stereo not given in full) | inactive |
| CCCCc1ccc2cccc(S(=O)(=O)O)c2c1 | inactive |
| NC(=O)c1ncn([C@@H]2O[C@H](CO)[C@@H](O)[C@H]2O)c1N | inactive |
| CC(=O)c1ccc(C)cc1 | inactive |
| OCc1ccccn1 | inactive |
| CCCCCCCCC=O | inactive |
| CCCCCN(CCCCC)C(=O)C(CCC(=O)O)NC(=O)c1ccc(Cl)c(Cl)c1 (stereo not given) | inactive |
| CCCC(C)CO (stereo not given) | inactive |
| O=Cc1ccccc1[N+](=O)[O-] | inactive |
| O=C1OC(=O)c2cc([N+](=O)[O-])ccc21 | inactive |
| CN1[C@@H]2CC[C@H]1CC(NC(=O)n1c(=O)[nH]c3ccccc31)C2 (stereo not given in full) | inactive |
| Fc1ccccc1-c1ccccc1 | inactive |
| NC(=O)c1c(Cl)cccc1Cl | inactive |
